The target of the first assay is SpBzz1-D2. In words: SPOT peptide array binding signal intensity (averaged, normalized) (arbitrary units (background-subtracted, floor 0; scale differs between SH3 domains)); higher = stronger binding of the SH3 domain to the peptide. As for the experimental part:
(§1)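 GST-tagged SH3 domains from S. cerevisiae (Sc), A. gossypii (Ag), C. albicans (Ca) and S. pombe (Sp) were incubated at 10 ug/ml overnight at 4 C on cellulose SPOT membranes carrying 292 synthetic 15-mer peptides mined from the S. cerevisiae proteome (cysteines replaced by serines). Binding was detected with anti-GST antibody, HRP secondary and chemiluminescence, quantified with Genespotter, and reported as normalized spot intensities averaged over biological replicates.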
As for RKRRTHLRLPLIRSN, the “SPOT peptide array binding signal intensity” value is at most 0.

A further assay concerns the target SpCyk3. The description is as above. As for the experimental part: as §1
Regarding RKRRTHLRLPLIRSN, the “SPOT peptide array binding signal intensity” value is 2.

The target of another assay is SpHof1. The description is as above. As for the experimental part:
as §1
As for RKRRTHLRLPLIRSN, the “SPOT peptide array binding signal intensity” value is 299.

In another assay the target is SpHof1-2. The description is as above. On the procedure:
as §1
Consider RKRRTHLRLPLIRSN, for which the “SPOT peptide array binding signal intensity” value amounted to 9.

Another assay deals with SpHof1-3. The assay is described as above. On the procedure:
as §1
Regarding RKRRTHLRLPLIRSN, the “SPOT peptide array binding signal intensity” value is 1060.

Another assay has as its target SpHse1. The assay is described as above. As for the experimental part:
as §1
As for RKRRTHLRLPLIRSN, the “SPOT peptide array binding signal intensity” value came out at 622.

Another assay deals with SpLsb1. The description is as above. As for the experimental part: as §1
With RKRRTHLRLPLIRSN, the “SPOT peptide array binding signal intensity” value amounted to 0.5.

A further assay concerns the target SpLsb4. Described as above. As for the experimental part:
as §1
On to RKRRTHLRLPLIRSN, for which the “SPOT peptide array binding signal intensity” value amounted to 260.

Another assay concerns the target SpMyo1. Described as above. As for the experimental part: as §1
Turning to RKRRTHLRLPLIRSN, the “SPOT peptide array binding signal intensity” value came out at 9.

For another assay, the target named is SpNbp2. The description is as above. As for the experimental part: as §1
For the molecule RKRRTHLRLPLIRSN, the “SPOT peptide array binding signal intensity” value was 350.

In a further assay the target is SpPex13. Described as above. As for the experimental part:
as §1
With RKRRTHLRLPLIRSN, the “SPOT peptide array binding signal intensity” value was determined as 13.

The target in the next assay is SpRvs167. Described as above. On the procedure:
as §1
For RKRRTHLRLPLIRSN, the “SPOT peptide array binding signal intensity” value was 9.33.

The target in the next assay is SpSla1-D1-D2. The assay is described as above. As for the experimental part: as §1
Turning to RKRRTHLRLPLIRSN, the “SPOT peptide array binding signal intensity” value is at most 0.

Another assay concerns the target SpSla1-D3. The assay is described as above. As for the experimental part: as §1
In the case of RKRRTHLRLPLIRSN, the “SPOT peptide array binding signal intensity” value is at most 0.

(Values after the supplement of paper PMC4466140.)
